# From PubChem BioAssay (Tox21)
# Unmarked numbers belong to inactive results. Results filed as inconclusive are left out. Calls of active or inactive are those of the source. Calls follow the shape of the full dose curve.
# Target: Acetylcholinesterase (Homo sapiens) (UniProt P22303)
# Assay: Acetylcholinesterase (AChE) small molecule antagonists: enzyme-based qHTS assay (AID 1347397); also: nearly all actives have a fitted effect of over 55% in size
# Details: Potency: AChE enzyme activity inhibition; series mostly up to 115 µM; activity change, negative = inhibition: at the top concentration
# How it was run: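 Absorbance-based detection of thiocholine with DTNB served as the read-out. Recombinant human AChE was exposed to compound for 30 min at RT before a 10 min RT incubation with acetylthiocholine.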
# % is scaled to controls: 0 for no effect and ±100 for the full control effect.
# Acetylcholinesterase (Homo sapiens), sequence (P22303 whole entry, looked up): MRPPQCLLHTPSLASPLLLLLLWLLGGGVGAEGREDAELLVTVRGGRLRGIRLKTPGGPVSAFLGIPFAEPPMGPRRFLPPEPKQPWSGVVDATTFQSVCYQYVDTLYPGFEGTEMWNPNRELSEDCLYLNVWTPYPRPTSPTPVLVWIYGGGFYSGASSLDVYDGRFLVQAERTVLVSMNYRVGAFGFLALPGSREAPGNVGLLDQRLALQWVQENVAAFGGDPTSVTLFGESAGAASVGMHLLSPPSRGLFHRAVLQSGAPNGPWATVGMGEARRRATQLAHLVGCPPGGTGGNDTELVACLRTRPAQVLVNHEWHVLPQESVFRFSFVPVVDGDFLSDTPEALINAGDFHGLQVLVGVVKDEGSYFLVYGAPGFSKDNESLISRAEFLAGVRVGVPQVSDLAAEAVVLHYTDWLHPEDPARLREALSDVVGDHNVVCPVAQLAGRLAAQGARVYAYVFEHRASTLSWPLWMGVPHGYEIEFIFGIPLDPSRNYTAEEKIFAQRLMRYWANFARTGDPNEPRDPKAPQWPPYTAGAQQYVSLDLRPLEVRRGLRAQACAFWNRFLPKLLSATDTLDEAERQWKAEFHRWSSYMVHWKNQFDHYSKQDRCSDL
Compound,"activity change, negative = inhibition",Potency
CCOP(=S)(OCC)Oc1cc(C)nc(N(CC)CC)n1,-12.5%,–
CC(C)C(Nc1ccc(C(F)(F)F)cc1Cl)C(=O)OC(C#N)c1cccc(Oc2ccccc2)c1 (centres undefined),-19%,–
O=C(O)CCCCCCNC1c2ccccc2CCc2ccccc21,-0.277% [at 53 µM],–
Cc1cccc(Cc2cnc[nH]2)c1C,-0.585% [at 53 µM],–
OCC(Br)CBr (centres undefined),2.6%,–
Oc1ccc(Cl)c(Cl)c1,0.134%,–
CC1CN1 (centres undefined),2.04%,–
CC(C)c1c(CN(C)C(C)Cc2ccccc2)n(C)n(-c2ccccc2)c1=O (centres undefined),-0.426% [at 53 µM],–
C[C@]12C/C(=C/O)C(=O)C[C@@H]1CC[C@@H]1[C@@H]2CC[C@@]2(C)[C@H]1CC[C@]2(C)O,–,inactive
[Cl][Hg][c]1ccccc1,-22.3%,–
O=C(Cl)c1ccccc1F,1.37%,–
CCCN,0.67%,–

# Target: Acetylcholinesterase (Homo sapiens) (UniProt P22303)
# Assay: Acetylcholinesterase (AChE) small molecule antagonists: fluorescence cell-based qHTS assay (AID 1347398); also: nearly all actives have a fitted effect of over 50% in size; also: potency is read from the fitted curve at half-maximal effect
# Details: SH-SY5Y cells; Potency: AChE activity; series mostly up to 115 µM; activity change, negative = inhibition: at the top concentration
# How it was run: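 Fluorimetric cell-based assay: intact SH-SY5Y cells, 30 min compound preincubation at 37 C, acetylthiocholine substrate with thiol probe Thiolite Green, 40 min RT development, fluorescence 490/520 nm.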
Compound,"activity change, negative = inhibition",Potency
Cc1ccc([N+](=O)[O-])[c]2c1[O][Hg]2,-24.3% [at 53.7 µM],–
CC(=O)[O][Sn]([c]1ccccc1)([c]1ccccc1)[c]1ccccc1,1.81%,–
C=C(C)C(=O)[O][Sn]([CH2]CCC)([CH2]CCC)[CH2]CCC,7.97%,–
CNC(=O)/C=C(\C)OP(=O)(OC)OC,–,31.7 µM (active)
CC(C)C(Nc1ccc(C(F)(F)F)cc1Cl)C(=O)OC(C#N)c1cccc(Oc2ccccc2)c1 (centres undefined),-24%,–
N#Cc1ccc(N(CC(N)=O)CC(F)(F)F)cc1C(F)(F)F,-3.07%,–
O=C(O)CCCCCCNC1c2ccccc2CCc2ccccc21,3.15% [at 53.7 µM],–
C=CC(=O)[O][Sn]([CH2]CCC)([CH2]CCC)[CH2]CCC,7.97%,–
NC(=O)C(Cl)Cl,-15.4%,–
CCOP(=O)(OCC)Oc1cc(C)nc(C(C)C)n1,–,0.714 µM (active)
OCC(Br)CBr (centres undefined),0.801%,–
N#CCCl,7.35%,–
C=CC(=C)C,1.09%,–
CC(=O)[O][Pb]([c]1ccccc1)([c]1ccccc1)[c]1ccccc1,4.17%,–
CCCCc1ccccc1,-0.459%,–
CCNS(=O)(=O)C(F)(F)C(F)(F)C(F)(F)C(F)(F)C(F)(F)C(F)(F)C(F)(F)C(F)(F)F,4.25%,–
Oc1ccc(Cl)c(Cl)c1,0.693%,–

Compound,"activity change, negative = inhibition",Potency
O=C(Nc1ccc(F)cc1F)c1cccnc1Oc1cccc(C(F)(F)F)c1,2.31%,–
ClC1(Cl)C2(Cl)C3(Cl)C4(Cl)C(Cl)(Cl)C5(Cl)C3(Cl)C1(Cl)C5(Cl)C24Cl (centres undefined),2.81%,–
CC(C)=CCN1CC[C@@]2(C)c3cc(O)ccc3C[C@@H]1[C@@H]2C,–,44.1 µM (active)
CC1CN1 (centres undefined),-2.07%,–
CC(C)c1c(CN(C)C(C)Cc2ccccc2)n(C)n(-c2ccccc2)c1=O (centres undefined),-4.83% [at 53.7 µM],–
Cc1nn(-c2cc(NS(C)(=O)=O)c(Cl)cc2Cl)c(=O)n1C(F)F,4.5%,–
CCC[CH2][Sn]([CH2]CCC)([CH2]CCC)[CH2]CCC,8.21%,–
O=S1(=O)OCC2C(CO1)C1(Cl)C(Cl)=C(Cl)C2(Cl)C1(Cl)Cl (centres undefined),9.5%,–
C[C@]12C/C(=C/O)C(=O)C[C@@H]1CC[C@@H]1[C@@H]2CC[C@@]2(C)[C@H]1CC[C@]2(C)O,–,inactive
CCCCCON=O,1.19%,–
ClC(Cl)C(Cl)(Cl)Cl,1.46%,–
COC(=O)/C=C(\C)OP(=O)(OC)OC,–,1 µM (active)
CCCCC(CC)COC(=O)c1ccccc1C(=O)OCC(CC)CCCC (centres undefined),0%,–
O=C(Cl)c1ccccc1F,6.19%,–
CC1(C)[C@H](/C=C2\CCSC2=O)[C@@H]1C(=O)OCc1coc(Cc2ccccc2)c1,-10%,–
CCCCN(CCCC)C(=S)S,-0.255%,–
CCCN,0.883%,–

# Target: Acetylcholinesterase (Homo sapiens) (UniProt P22303)
# Assay: Acetylcholinesterase (AChE) small molecule antagonists: enzyme-based qHTS assay with human liver microsomes (AID 1347399); also: nearly all actives have a fitted effect of over 60% in size; also: potency is read from the fitted curve at half-maximal effect
# Details: Potency: qHTS inhibition; series mostly up to 115 µM; activity change, negative = inhibition: at the top concentration
# How it was run: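 Recombinant human AChE (50 mU/mL in the enzyme mix) and human liver microsomes (0.25 mg/mL final) were preincubated with compound and NADPH (0.25 mg/mL final) for 30 min at 37 C. Acetylthiocholine/DTNB was then added; thiocholine was read colorimetrically after 10 min at room temperature.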
Compound,"activity change, negative = inhibition",Potency
CCOP(=S)(OCC)Oc1cc(C)nc(N(CC)CC)n1,-12.7%,–
Cc1ccc([N+](=O)[O-])[c]2c1[O][Hg]2,1.34% [at 53 µM],–
CC(=O)[O][Sn]([c]1ccccc1)([c]1ccccc1)[c]1ccccc1,1.45%,–
C=C(C)C(=O)[O][Sn]([CH2]CCC)([CH2]CCC)[CH2]CCC,1.72%,–
CNC(=O)/C=C(\C)OP(=O)(OC)OC,0%,–
CC(C)C(Nc1ccc(C(F)(F)F)cc1Cl)C(=O)OC(C#N)c1cccc(Oc2ccccc2)c1 (centres undefined),4.24%,–
N#Cc1ccc(N(CC(N)=O)CC(F)(F)F)cc1C(F)(F)F,0.56%,–
O=C(O)CCCCCCNC1c2ccccc2CCc2ccccc21,1.01% [at 53 µM],–
C=CC(=O)[O][Sn]([CH2]CCC)([CH2]CCC)[CH2]CCC,0.464%,–
NC(=O)C(Cl)Cl,0.341%,–
Cc1cccc(Cc2cnc[nH]2)c1C,-0.335% [at 53 µM],–
N#CSCc1ccccc1,0.657%,–
CCOP(=O)(OCC)Oc1cc(C)nc(C(C)C)n1,–,25.3 µM (active)
OCC(Br)CBr (centres undefined),0.0214%,–
N#CCCl,-1.18%,–
C=CC(=C)C,-4.19%,–
CC(=O)[O][Pb]([c]1ccccc1)([c]1ccccc1)[c]1ccccc1,-0.898%,–
CCCCc1ccccc1,0.583%,–
CCNS(=O)(=O)C(F)(F)C(F)(F)C(F)(F)C(F)(F)C(F)(F)C(F)(F)C(F)(F)C(F)(F)F,-4.03%,–

Compound,"activity change, negative = inhibition",Potency
Oc1ccc(Cl)c(Cl)c1,-1.03%,–
O=C(Nc1ccc(F)cc1F)c1cccnc1Oc1cccc(C(F)(F)F)c1,-1.02%,–
ClC1(Cl)C2(Cl)C3(Cl)C4(Cl)C(Cl)(Cl)C5(Cl)C3(Cl)C1(Cl)C5(Cl)C24Cl (centres undefined),1.2%,–
CC(C)=CCN1CC[C@@]2(C)c3cc(O)ccc3C[C@@H]1[C@@H]2C,-1.19%,–
CC1CN1 (centres undefined),0.641%,–
CC(C)c1c(CN(C)C(C)Cc2ccccc2)n(C)n(-c2ccccc2)c1=O (centres undefined),-0.084% [at 53 µM],–
Cc1nn(-c2cc(NS(C)(=O)=O)c(Cl)cc2Cl)c(=O)n1C(F)F,0.583%,–
CCC[CH2][Sn]([CH2]CCC)([CH2]CCC)[CH2]CCC,1.27%,–
O=S1(=O)OCC2C(CO1)C1(Cl)C(Cl)=C(Cl)C2(Cl)C1(Cl)Cl (centres undefined),-1.17%,–
C[C@]12C/C(=C/O)C(=O)C[C@@H]1CC[C@@H]1[C@@H]2CC[C@@]2(C)[C@H]1CC[C@]2(C)O,–,inactive
[Cl][Hg][c]1ccccc1,-11.1%,–
CCCCCON=O,-1.13%,–
ClC(Cl)C(Cl)(Cl)Cl,2.71%,–
COC(=O)/C=C(\C)OP(=O)(OC)OC,–,17.8 µM (active)
CCCCC(CC)COC(=O)c1ccccc1C(=O)OCC(CC)CCCC (centres undefined),1.34%,–
O=C(Cl)c1ccccc1F,-3.76%,–
CC1(C)[C@H](/C=C2\CCSC2=O)[C@@H]1C(=O)OCc1coc(Cc2ccccc2)c1,-1.06%,–
CCCCN(CCCC)C(=S)S,-2.29%,–
CCCN,0.171%,–
